# Measurements reported in PubChem BioAssay.
# Calls of active or inactive are those of the source.
# Tested on: wheat germ agglutinin (Triticum aestivum), Alexa647-labelled
# Experiment: Alexa647-WGA lectin binding to printed small molecules – biochemical, small-molecule microarray, 635/667 nm fluorescence, artefact control for SMM control-protein annotation, profiling panel (AID 1140);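 also: score merges 667 nm feature emission with signal to noise over triplicate slides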
# Details: WGA-A647 binding, 635 nm fluorescence, higher = more signal
row,Compound,composite z-score
1,Cn1c(=O)n2n(c1=O)[C@H]1[C@H](O)[C@@H]3O[C@@H]3C(=O)[C@H]1CC2,0.138
2,O=C1C[C@@H](O)[C@@H](O)[C@@H]2[C@@H]3C(=O)N(C[C@@H]4CCCO4)C(=O)[C@@H]3CC[C@@H]12,0.208
3,COc1ccc(O[C@H]2C=C[C@@H](c3ccccc3)O[C@@H]2CON=C2[C@H]3CCn4c(=O)n(-c5ccccc5)c(=O)n4[C@H]3[C@H](O)[C@@H]3O[C@H]23)cc1,0.883

# Biological target: Luciferin 4-monooxygenase (Photinus pyralis) (UniProt P08659)
# Experiment: inhibition of purified Photinus pyralis luciferase – biochemical, luminescence, purified enzyme, 2006 set, primary screen (AID 1141);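 also: cell-free assay with purified firefly luciferase at 100 ng per well in PBS; test concentration not given here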
# Details: purified firefly luciferase, SteadyGlo luminescence, 30 min; higher = more signal, called active from +8 up or from −8 down
# Sequence of Luciferin 4-monooxygenase (Photinus pyralis) (P08659 whole entry, looked up): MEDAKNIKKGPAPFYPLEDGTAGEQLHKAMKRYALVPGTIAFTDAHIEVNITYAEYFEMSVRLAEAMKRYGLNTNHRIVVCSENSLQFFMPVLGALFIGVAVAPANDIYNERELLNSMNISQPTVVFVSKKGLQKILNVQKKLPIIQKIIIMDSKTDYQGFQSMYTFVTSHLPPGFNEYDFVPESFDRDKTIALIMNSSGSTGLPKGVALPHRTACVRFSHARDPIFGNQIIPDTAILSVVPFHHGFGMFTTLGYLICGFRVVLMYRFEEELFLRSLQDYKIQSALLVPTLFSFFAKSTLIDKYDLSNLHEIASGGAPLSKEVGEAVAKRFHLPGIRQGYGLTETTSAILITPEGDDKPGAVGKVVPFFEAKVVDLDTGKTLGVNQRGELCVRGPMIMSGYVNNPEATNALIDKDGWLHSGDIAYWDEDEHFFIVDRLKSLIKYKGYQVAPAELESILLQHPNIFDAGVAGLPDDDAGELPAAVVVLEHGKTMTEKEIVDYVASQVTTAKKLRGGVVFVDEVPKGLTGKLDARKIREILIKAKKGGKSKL
row,Compound,z-score
1,CC(C)CCN1CCc2nc(COc3ccccc3)c3c(c2C1)CO[C@@H](C)C3,-0.781 (inactive)
2,O=C(NN=C1C[C@@H](O)[C@@H](O)[C@@H]2[C@@H]3C(=O)N(Cc4ccccc4)C(=O)[C@@H]3CC[C@@H]12)OCc1ccccc1,0.472 (inactive)
3,CO[C@@H]1COC(=O)[C@@H](C)COC(=O)[C@@H](C)NC(=O)CC=C[C@@H]1C,0.138 (inactive)
4,CO[C@@H]1COC(=O)CC=C[C@@H](C)[C@@H]2C=C[C@H](O)[C@@H](COC(=O)CC=C[C@H]1C)O2,-1.35 (inactive)
5,COC(=O)[C@@H]1CC[C@H](C)[C@@H](c2ccc(C)cc2)N1C(=O)c1ccc(C=NO[C@H](C)c2cn([C@H](CO)Cc3ccccc3)nn2)cc1,0.184 (inactive)
6,CCC=CCCC(OC(=O)c1ccc(Br)cc1)C1=CCCCC1=O (centres undefined),0.0771 (inactive)
7,CO[C@H]1COC(=O)[C@@H](C)COC(=O)[C@H](COCc2ccccc2)NC(=O)CC=C[C@H]1C,-0.949 (inactive)
8,CCOC(=O)CCN1C(=O)[C@H]2[C@H]3[C@H](O)[C@H](O)CC(=NOCC(C)C)[C@H]3CC[C@H]2C1=O,-0.562 (inactive)
9,C#CCCCON=C1C[C@@H](O)[C@@H](O)[C@@H]2[C@@H]3C(=O)N(CC)C(=O)[C@@H]3CC[C@@H]12,0.194 (inactive)
10,CON=C1[C@H]2CCn3c(=O)n(-c4ccccc4)c(=O)n3[C@H]2[C@H](O)[C@@H]2O[C@H]12,-2.49 (inactive)
11,CC(C)=CCCC(C)=CCON=C1C[C@@H](O)[C@@H](O)[C@@H]2[C@@H]3C(=O)N(C(C)(C)C)C(=O)[C@@H]3CC[C@@H]12,0.421 (inactive)
12,CC(C)(C)N1C(=O)[C@H]2[C@H]3[C@H](O)[C@H](O)CC(=O)[C@@H]3CC[C@H]2C1=O,0.166 (inactive)
13,CC(=O)OC[C@H]1O[C@H](CC=NO[C@H](C)c2cn([C@H](CO)Cc3ccccc3)nn2)C=C[C@@H]1OC(C)=O,0.809 (inactive)
14,C=Cc1ccc([C@H]2N[C@H](C(=O)O)CC[C@@H]2C)cc1,-0.33 (inactive)
15,O=C(C=Cc1ccc2c(c1)OCO2)c1ccc(F)cc1,-6.89 (inactive)
16,C[C@@H]1CC[C@H]2C(=O)O[C@@H](Cc3ccccc3)CN2[C@H]1c1ccc(Br)cc1,0.178 (inactive)
17,C=CC1=C[C@H](O)[C@@H]2O[C@@H]2C12OCCCO2,0.571 (inactive)
18,CCN1C(=O)[C@H]2[C@H]3[C@H](O)[C@H](O)CC(=NO[C@@H](C)c4cn([C@H](CO)Cc5ccccc5)nn4)[C@@H]3CC[C@H]2C1=O,0.465 (inactive)

row,Compound,z-score
1,CCOC(=O)[C@H](Cc1ccccc1)NC(=O)CCC1CC(OC(=O)NCc2ccc3c(c2)OCO3)CC2(CCCC(COC(=O)NCCC(C)C)O2)O1 (some centres undefined),0.906 (inactive)
2,O=C1[C@H]2[C@H]3[C@H](O)[C@H](O)CC(=NOC[C@@H](O)COCc4ccco4)[C@H]3CC[C@H]2C(=O)N1C[C@@H]1CCCO1,1.02 (inactive)
3,CC(C)=NO[C@H](C)c1cn([C@H](CO)Cc2ccccc2)nn1,-1.69 (inactive)
4,O=C1CCCC=C1C(O)CCCCBr (centres undefined),-1.97 (inactive)
5,COC(=O)CC=C[C@@H](C)[C@@H](C=NOC[C@@H](O)[C@H]1O[C@@H]2OC(C)(C)O[C@@H]2[C@H]1O)NS(=O)(=O)c1ccc(C)cc1,0.543 (inactive)
6,CCOC(=O)[C@H](Cc1ccccc1)NC(=O)CCC1CC(OC(=O)NCCc2ccc(F)cc2)CC2(CCCC(COC(=O)NCc3ccccc3)O2)O1 (some centres undefined),0.877 (inactive)
7,COC(=O)CC=C[C@@H](C)[C@@H](C=NOC(C)CN1CCCc2nc(C)c(C)cc21)OC (some centres undefined),0.423 (inactive)
8,O=C1CCCC=C1C(O)CCOC(c1ccccc1)(c1ccccc1)c1ccccc1 (centres undefined),-0.395 (inactive)
9,C[C@@H]1C=CCC(=O)OC[C@H]2O[C@@H](C=C[C@@H]2O)[C@H](C)C=CCC(=O)OC1,-1.82 (inactive)
10,CO[C@@H]1C=CCC(=O)N[C@@H](C)C(=O)OC[C@@H](OC)[C@H](C)CCCC(=O)OC[C@H]1C,1.13 (inactive)
11,Cc1ccc(S(=O)(=O)OC[C@H]2CN3[C@H](c4ccc(Br)cc4)[C@@H](C)CC[C@H]3C(=O)O2)cc1,-0.849 (inactive)
12,CC(C)=CCCC(C)=CCON=C1C[C@@H](O)[C@@H](O)[C@@H]2[C@@H]3C(=O)N(C4CCCCC4)C(=O)[C@@H]3CC[C@@H]12,0.335 (inactive)
13,O=C1C=C[C@@H](O)[C@@H]2[C@@H]3C(=O)N(C[C@@H]4CCCO4)C(=O)[C@@H]3CC[C@@H]12,-0.0563 (inactive)
14,CCOC(=O)[C@H](CC(C)C)NC(=O)CCC1CC(OC(=O)NCc2cccc3ccccc23)CC2(CCCC(COC(=O)NCCCN3CCCC3=O)O2)O1 (some centres undefined),0.974 (inactive)
15,Cc1ccc(S(=O)(=O)N[C@H]2COC(=O)CC=C[C@@H](C)COC(=O)CC=C[C@@H]2C)cc1,-0.268 (inactive)
16,Cn1c(=O)n2n(c1=O)[C@H]1[C@H](O)[C@@H]3O[C@@H]3C(=O)[C@H]1CC2,-0.28 (inactive)
17,O=C1C[C@@H](O)[C@@H](O)[C@@H]2[C@@H]3C(=O)N(C[C@@H]4CCCO4)C(=O)[C@@H]3CC[C@@H]12,-0.658 (inactive)
18,COc1ccc(O[C@H]2C=C[C@@H](c3ccccc3)O[C@@H]2CON=C2[C@H]3CCn4c(=O)n(-c5ccccc5)c(=O)n4[C@H]3[C@H](O)[C@@H]3O[C@H]23)cc1,0.618 (inactive)
